# Assay outcomes as filed in PubChem.
# Tat export inh: inhibitors of E. coli Tat protein transport; E. coli MC4100 TorA-mCherry Tat export, fluorescence; inhibition, % at 10 µM; 340,000 compounds, 0.036% hits;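 active means mean replicate inhibition at least 50% and at least half of replicates individually reaching 50%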;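 further: exported cargo escapes ClpAP degradation while cytoplasmic cargo is degraded and loses fluorescence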
# phage Ecoli inh: E. coli growth loss with phage present; growth absorbance; inhibition, % at 11.9 µM; 360,000 compounds, 0.26% hits; AID 651602; in the data active means inhibition above about 11%
# E coli growth-1: bacterial growth inhibition, counter-screen for AddAB inhibitors. inhibition, % at 11.9 µM. E. coli V3065 growth, OD600 absorbance, 18 h. 330,000 compounds, 0.27% hits;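 active means inhibition above the campaign's mean inhibition across all tested compounds plus 3 SD, cut at about 9.9% in these data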;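 further: uninfected addAB+ strain grown without phage in ampicillin broth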
# AddAB inh: less growth of phage-infected E. coli with AddAB; inhibition, % at 11.9 µM; 330,000 compounds, 0.29% hits; E. coli expressing H. pylori AddAB, absorbance growth; in the data active means inhibition above about 12%
# E coli growth-2: E. coli growth inhibition; OD600 absorbance (test concentration not listed); AID 1053175; Escherichia coli growth, OD600, 23 h; stronger effect = lower value; 330,000 compounds, 0.21% hits;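 active means OD600 absorbance below the run mean of sample wells minus 3.6 SD, in any replicate, cut at about 0.56 in these data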
# AddAB conf: confirmation screen: growth loss of phage-infected E. coli expressing H. pylori AddAB | 880 compounds, 64% hits | shares compounds with AddAB inh | AID 488942 | E. coli V3065 expressing H. pylori AddAB, T4 phage, OD; T4 phage with gene 2 nonsense mutations | inhibition, % at 11.9 µM;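 active means mean inhibition above a set limit taken from the earlier primary screen, cut at about 13% in these data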;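 further: higher means less bacterial growth since AddAB block lets phage replicate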
# RecBCD counter: reduces growth of phage-infected RecBCD+ E. coli, AddAB inhibitor counter-screen; 880 compounds, 73% hits; inhibition, % at 11.9 µM; E. coli V66 + mutant T4 phage, OD growth; AID 488955; shares compounds with AddAB inh;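 active means mean inhibition above the mean of solvent-only control wells plus 3 SD, cut at about 4% in these data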;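 further: optical density read after an 18 h incubation at 37 °C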
# bact viab count: counter-screen for AddAB inhibitors: inhibitors of bacterial viability; inhibition, % at 11.9 µM; 880 compounds, 35% hits; absorbance (AddAB counterscreen); shares compounds with AddAB inh; in the data active means inhibition above about 25%
# RecBCD conf: confirmation: growth loss of phage-infected RecBCD+ E. coli (RecBCD inhibitor screen) | shares compounds with phage Ecoli inh | E. coli V66 + T4 2- phage, growth OD | inhibition, % at 11.9 µM | 890 compounds, 45% hits;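 active means mean inhibition over triplicates exceeding the hit threshold derived in the original primary screen, cut at about 11% in these data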
# Ecoli viability: bacterial viability inhibition counter-screen for RecBCD; 890 compounds, 29% hits; shares compounds with phage Ecoli inh; AID 651983; E. coli viability, absorbance (OD) growth; inhibition, % at 11.9 µM; in the data active means inhibition above about 20%;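 further: E. coli strain V66 grown with compound alone and no phage infection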
# AddAB counter: growth loss of phage-infected AddAB E. coli, RecBCD counter-screen; E. coli expressing H. pylori AddAB + T4 phage, OD growth; gene 2 mutant T4, recBCD-deleted host; inhibition, % at 11.9 µM; AID 651984; shares compounds with phage Ecoli inh; 890 compounds, 45% hits;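 active means mean inhibition above the solvent-only control wells' mean plus 3 SD, cut at about 22% in these data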;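 further: higher means less bacterial growth from phage killing when AddAB is blocked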
# Hits are given with their value; 0 = inactive; ? = inconclusive; - = not tested or not shown. A selection: hits, their analogues and other compounds. The true share with any hit is near 0.51%.
SMILES,Tat export inh,phage Ecoli inh,E coli growth-1,AddAB inh,E coli growth-2,AddAB conf,RecBCD counter,bact viab count,RecBCD conf,Ecoli viability,AddAB counter
CCOc1ccc(S(=O)(=O)Nc2ccc(C(=O)NN=C(C)c3ccc(-n4ccnc4)cc3)cc2)cc1,-,-,-,-,0,-,-,-,-,-,-
COc1ccc(C=NNc2nc(N3CCCCC3)nc(N3CCCCC3)n2)cc1[N+](=O)[O-],-,-,-,-,0,-,-,-,-,-,-
O=C(NN=Cc1ccc(F)cc1)c1cccc(NC(=O)c2ccccc2Cl)c1,-,-,-,-,0,-,-,-,-,-,-
CC(=O)c1c(C)n([O-])c2cc(F)c(F)cc2[n+]1=O,0,22,53,63,0.11,98,26,88,23,31,91
COc1ccc(O)c(C=NNC(=O)CCC(=O)Nc2ccc(C)cc2)c1,-,-,-,-,0,-,-,-,-,-,-
Cc1cc2ncn(/N=C/c3ccc([N+](=O)[O-])o3)c2cc1C,0,14,32,86,-,99,12,46,0,0,57
CCOc1ccc(Cc2onc3c2C(=O)CC(C)(C)C3)cc1OCC,0,0,0,0,0,-,-,-,-,-,-
COc1cccc(C=Nn2cnc3cc(C)c(C)cc32)c1OC,-,-,-,-,0,-,-,-,-,-,-
COC(=O)N/N=C/c1ccc([N+](=O)[O-])o1,0,19,79,97,-,99,21,67,13,0,103
Oc1ccc(Cl)cc1Cc1cc(Cl)ccc1O,0,13.5,12.1,13.3,0.13,0,13.9,0,0,0,0
CC(C)Nc1ccc(Nc2ccnc3cc4ccccc4cc23)cc1,0,0,0,0,0,-,-,-,-,-,-
COc1c(N2CCN(C(=S)Nc3ccc(F)cc3)C(C)C2)c(F)cc2c(=O)c(C(=O)O)cn(C3CC3)c12 (centres undefined),76.3,72.9,99.1,98.9,0.0735,97.5,98.5,99.8,13.5,0,101.5
O=C(CSc1nc2ccccc2[nH]1)Nc1ccc2c(c1)CCC2,0,0,0,18,0,0,5.2,0,-,-,-
C=CCn1c(O)c(N=Nc2ccccc2O)c2ccccc21,0,0,11,18,0,81,4.6,0,-,-,-
COc1ccc(C2C=CCN(Cc3ccc(N(C)C)cc3)CC(=O)N2Cc2ccc(F)cc2)cc1 (centres undefined),-,-,-,-,0,-,-,-,-,-,-
CC1CCc2c(N3CCC(O)CC3)c(F)cc3c(=O)c(C(=O)O)cn1c23 (centres undefined),60,103,102,101,0.059,96,99,97,102,103,103
N#Cc1c(-c2ccccc2)ccn(Cc2cccc(Cl)c2)c1=O,0,15,16,21,0,27,16,0,0,0,0
CC(=O)Nc1cccc(C(=O)/C=C/c2ccc(/C=C/C(=O)c3cccc(NC(C)=O)c3)cc2)c1,-,0,0,0,-,-,-,-,-,-,-
CCOC(=O)C1C2COc3ccc(Br)cc3C2N2C(=O)CN(Cc3ccc(F)cc3)C(=O)[C@@]12C (some centres undefined),-,-,-,-,0,-,-,-,-,-,-
CO[C@@]1(NC(=O)C2SC(=C(C(N)=O)C(=O)O)S2)C(=O)N2C(C(=O)O)=C(CSc3nnnn3C)CS[C@@H]21 (some centres undefined),0,100,97,97,-,101,101,101,103,105,103
C=CCc1cccc(/C=N/NC(=O)CCC(=O)Nc2ccc(F)cc2)c1O,0,13,11,13,-,14,16,0,0,0,0
COC(=O)c1ccc(CSc2nnnn2C)o1,0,0,0,0,0,-,-,-,-,-,-
CCOC(=O)c1cn(CC)c2ccc(Br)cc2c1=O,0,0,0,0,0,-,-,-,-,-,-
Cc1ccc(CNC(=O)c2ccc3c(=O)c(O)c(-c4ccc(C)cc4)[nH]c3c2)cc1,0,17,20,17,0,21,19,0,11,0,0
C=CC(CC(C)C)N(Cc1ccccc1)S(=O)(=O)N(Cc1ccccc1)C(C=C)CC(C)C (centres undefined),-,-,-,-,0,-,-,-,-,-,-
SMILES,Tat export inh,phage Ecoli inh,E coli growth-1,AddAB inh,E coli growth-2,AddAB conf,RecBCD counter,bact viab count,RecBCD conf,Ecoli viability,AddAB counter
CCN(Cc1ccccc1)C(=O)Cn1cc2c(n1)CCCC2,0,0,0,12,0,0,0,0,-,-,-
O=S1(=O)CCOCC(Cc2ccccc2)N1Cc1ccccc1 (centres undefined),-,-,-,-,0,-,-,-,-,-,-
COc1ccc(Nc2nnc(SCc3cn4c(C)cccc4n3)s2)cc1,0,14.3,15.7,16.3,0,16.3,12.2,0,13.0,0,0
O=C(O)c1cccc(NC(=S)N/N=C/c2ccccn2)c1,0,23.1,16.5,17.3,-,19.4,17.0,0,11.4,0,0
O=[N+]([O-])c1ccc(-c2ccn[nH]2)o1,?,97.6,99.9,99.6,0.0625,101.7,100.3,101.4,104.6,106.5,106.4
O=C(c1ccc([N+](=O)[O-])o1)N1CCc2ccccc21,0,21.3,94.2,96.5,0.461,101.7,20.2,84.1,0,0,98.0
COCCN=c1scc(-c2cccs2)n1N=C(C)c1ccco1,-,-,-,-,0,-,-,-,-,-,-
COc1ccc2c(c1)OC(c1cccc(C(F)(F)F)c1)C(OC(=O)Nc1ccc(OC(F)F)cc1)C2=O (centres undefined),-,-,-,-,0,-,-,-,-,-,-
O=C(Cn1cnc2ccccc21)Nc1ccc2c(c1)OCCCO2,0,15.9,13.4,17.5,0,22.9,16.1,0,11.8,0,0
O=c1c(O)c(-c2cccs2)oc2ccccc12,0,12,25,23,0,0,11,0,0,0,0
COC(=O)c1c(NC(=O)Cc2cccs2)sc2c1CCC(C)C2 (centres undefined),0,0,0,0,0,-,-,-,-,-,-
CCOC(=O)NN=Cc1ccc(C)s1,-,-,-,-,0,-,-,-,-,-,-
COc1ccccc1OCC(=O)N/N=C/C=C/c1ccc([N+](=O)[O-])o1,0,12,54,83,-,101,24,94,18,23,99
